# In the supplement of paper PMC6555819:
# Assays:
# Experiment in all cases: PBM binding z-score (relative to random genomic background probes); higher = stronger binding; sequences stand for … in GC…GCGATTGACAGCGTAGAATGAAGG
# [1] = tested on: FXR:RXRa (NR concentration 270 nM, RXRa partner concentration 90 nM)
# In short: (§1)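 Binding buffer was PBS pH 7.4 with 2% milk, 0.02% Triton X-100, 1 mM DTT, 0.2 mg/mL BSA and 0.4 mg/ml salmon testes DNA. In it, ligand-free nuclear receptor dimers were incubated 1 h on custom Agilent 4×180K protein-binding microarrays carrying double-stranded probes. Antibodies against each partner (one per run) detected binding, and z-scores were calculated against random background probes after regression normalization of scanned fluorescence.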
# [2] = tested on: LXRa:RXRa (NR concentration 270 nM, RXRa partner concentration 90 nM)
# In short: as §1
# [3] = tested on: LXRa homodimer (NR concentration 270 nM)
# In short: as §1
# [4] = tested on: LXRb:RXRa (NR concentration 270 nM, RXRa partner concentration 90 nM)
# In short: as §1
# [5] = tested on: LXRb homodimer (NR concentration 270 nM)
# In short: as §1
# [6] = tested on: PPARa:RXRa (NR concentration 270 nM, RXRa partner concentration 90 nM)
# In short: as §1
# [7] = tested on: PPARg:RXRa (NR concentration 180 nM, RXRa partner concentration 90 nM)
# In short: as §1
# [8] = tested on: PPARg:RXRa 270nM:90nM, anti-RXR (NR concentration 270 nM, RXRa partner concentration 90 nM)
# In short: as §1
# [9] = tested on: PPARg:RXRa 30nM:10nM, anti-RXR (NR concentration 30 nM, RXRa partner concentration 10 nM)
# In short: as §1
# [10] = tested on: PPARg:RXRa 90nM:30nM, anti-RXR (NR concentration 90 nM, RXRa partner concentration 30 nM)
# In short: as §1
# [11] = tested on: PPARg:RXRa DBDmut IVT, anti-RXR (DBD mutation: RXRa K156A/R161A, NR concentration 270 nM, RXRa partner concentration 90 nM)
# In short: as §1
# [12] = tested on: PPARg:RXRa IVT, anti-PPARg (NR concentration 270 nM, RXRa partner concentration 90 nM)
# In short: as §1
# [13] = tested on: PPARg DBDmut:RXRa IVT, anti-PPARg (DBD mutation: PPARg1 K132A/R137A, NR concentration 270 nM, RXRa partner concentration 90 nM)
# In short: as §1
# [14] = tested on: PPARg DBDmut IVT, anti-PPARg (DBD mutation: PPARg1 K132A/R137A, NR concentration 270 nM)
# In short: as §1
# [15] = tested on: PPARg homodimer (NR concentration 180 nM)
# In short: as §1
# [16] = tested on: PXR:RXRa (NR concentration 270 nM, RXRa partner concentration 90 nM)
# In short: as §1
# [17] = tested on: PXR homodimer (NR concentration 270 nM)
# In short: as §1
# [18] = tested on: RARa:RXR (NR concentration 270 nM, RXRa partner concentration 90 nM)
# In short: as §1
# [19] = tested on: RARa homodimer (NR concentration 270 nM)
# In short: as §1
# [20] = tested on: RARb:RXRa (NR concentration 270 nM, RXRa partner concentration 90 nM)
# In short: as §1
Sequence,PBM binding z-score [1],PBM binding z-score [2],PBM binding z-score [3],PBM binding z-score [4],PBM binding z-score [5],PBM binding z-score [6],PBM binding z-score [7],PBM binding z-score [8],PBM binding z-score [9],PBM binding z-score [10],PBM binding z-score [11],PBM binding z-score [12],PBM binding z-score [13],PBM binding z-score [14],PBM binding z-score [15],PBM binding z-score [16],PBM binding z-score [17],PBM binding z-score [18],PBM binding z-score [19],PBM binding z-score [20]
CGACAAAGTTCAACTAAGGTAACGTAAAGCACGC,6.54,5.86,3.44,4.09,1.92,4.93,4.38,4.95,2.16,3.95,0.248,1.7,0.707,1.21,2.54,5.16,3.06,3.51,0.942,5.07
TCGAGTAGGTTAGACGGGGCATTCAGCCAACATA,0.121,0.00602,-0.343,0.522,-0.523,0.783,0.118,0.993,1.05,1.04,2.22,0.996,-0.111,0.319,-0.139,-0.0359,-0.369,-0.135,-0.49,0.612
CCTCGGAGGCCAGAAGGTCAGAGCTGTCCGCTTT,1.46,1.39,-0.337,0.993,-0.99,1.97,-0.665,1.19,-0.826,0.521,-0.00859,-0.274,-1.71,-1.89,0.843,1.32,-0.625,2.12,-0.274,2.98
ATCTCTAGGTAAAGATAGTTAAGTGAATGCAAAT,-0.0331,0.0561,-0.0773,0.142,0.643,-0.0582,0.771,0.421,0.415,0.236,1.79,1.42,0.229,1.6,0.449,-0.33,0.0795,-0.0694,0.927,-0.0166
CAAACTAGGTCCAGAGGTCAAAGTCCGCTTCCCG,4.77,5.55,5.71,5.03,1.62,5.29,5.18,6.22,4.37,6.29,2.96,3.98,0.89,0.535,3.29,5.47,2.58,5.5,0.452,4.11
CCAGACAGGTGTAAGGTAACTCAGTCTGGTACGC,-0.0338,-0.35,-0.126,-0.421,-0.449,0.0692,0.41,0.842,-0.246,0.409,-0.423,-0.31,-0.287,-0.728,0.365,-0.318,-0.0688,-0.0779,-0.14,-0.403
TCATATAGGTAAACAGGTGAAAGTGCGTAAGTTA,1.13,1.29,0.37,1.13,0.114,3.19,4.88,5.09,4.64,5.1,4.84,4.9,1.29,1.03,1.33,1.04,0.631,1.27,1.75,0.94
CAAACTAGGTCTAAGGTCAAAGTCGAGCCAACCA,5.18,4.6,2.94,4.32,1.16,6.52,10.5,9.19,9.22,10.2,3.97,5.92,1.31,0.848,2.46,4.42,1.59,4.7,1.21,4.14
CCGATTGGGGCAAGGTTACCATAACGCACAGCCA,0.189,0.481,-0.246,0.649,-1.05,1.28,1.44,1.49,0.0472,0.943,1.32,1.29,-0.839,-0.45,0.0331,0.36,-0.458,0.793,-0.365,1.67
CCTTACGGGTGACTGACAGGTTATAGCATTTGGA,0.488,0.771,-0.154,0.347,-0.474,1.2,0.53,0.218,0.1,-0.0326,1.95,1.09,0.0764,-0.581,0.697,0.299,-0.0252,0.82,0.181,0.546
ACTTACGGGTCAACGAGGTTATAGGACGCGTATA,5.95,5.07,0.89,4.43,0.538,5.78,5.7,5.53,2.04,4.25,3.03,4.18,1.47,0.791,2,5.08,2.36,5,1.18,4.41
TCTAGCAGGGCAGAGGGTCACTCAAGAGGTACGG,1.06,1.06,-0.469,1.04,-0.996,2.51,2.06,3.48,2.03,3.63,1.26,1.9,-0.31,-0.497,1.22,1.7,-0.546,2.42,-0.749,2.61
CCTAGCAGGCCAGGGTCACTCCAGCATTTCGCTT,1.55,1.25,-0.465,1.65,-0.731,2.73,0.332,1.25,-0.559,0.667,0.422,1.18,-1.53,-1.63,1.15,2.12,-0.229,2.93,0.279,2.47
CGAACTAGGTCATCCAGGACAGTGTATACATTGA,4.45,2.66,0.861,2.24,0.0566,4.61,7.47,6.1,3.25,5.65,8.32,8.01,2.41,1.17,1.54,2.03,1.29,2.33,0.356,4.02
TCGGCTAGGTCAACGATGGTCAGCTAATCTGCTA,3.23,2.31,-0.307,1.72,-0.717,3.14,1.75,2.37,1.62,2.03,3.13,3.06,-0.836,-0.603,1.19,1.58,-0.468,2.04,-0.329,3.97
